Inconclusive results are not listed. A number with no mark means an inactive call. The source made the active and inactive calls. The call rests on the fitted dose curve; in most records, active means well fitted cell-killing curve with a large enough effect in the repeat runs; inconclusive means weak or mixed curves, or effect the other way; inactive means flat fitted curve, though single readings scatter.

Results on 37 compounds are retold here after PubChem BioAssay (Tox21).
On the % scale 0 is the no-effect control and ±100 the full control effect.

This assay is described as follows: qHTS assay to identify small molecule antagonists of the androgen receptor (AR) signaling pathway using the MDA cell line - cell viability counter screen (AID 743041; further: nearly all actives have a fitted effect of over 45% in size). Conditions: MDA-kb2 viability, CellTiter-Fluor, 16 h, cells co-treated with R1881 androgen agonist; series mostly up to 70.3 µM; viability change, negative = cytotoxic: at the top concentration. The procedure, abridged: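 qHTS viability read-out; MDA-kb2 AR-luc; R1881-stimulated; 16 h exposure at 37C, 0% CO2; CellTiter-Fluor, 30 min; fluorescence intensity.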
Turning to `C=N[C@@H](C(=O)N[C@@H]1C(=O)N2[C@@H]1SC(C)(C)[C@@H]2C(=O)O)c1ccccc1`, the “viability change, negative = cytotoxic” value is 4.38%.

`O=C(O)/C=C/C(=O)Nc1ccc(S(=O)(=O)Nc2nccs2)cc1`: the “viability change, negative = cytotoxic” value is 11.6%.

For `O=c1[nH]c(=O)n([C@H]2C[C@H](O)[C@@H](CO)O2)cc1/C=C/Br`, the “viability change, negative = cytotoxic” value is 6.06%. Same read-out and setting: then `C[C@H](O)CN(C)C`, with -4.11%; and `O=C1CC[C@@H](C(=O)N[C@H]2C[C@@H]2c2ccccc2)N1`, with 13.5%.

`CC(C)C[C@H](NC(=O)[C@@H](COC(C)(C)C)NC(=O)[C@H](Cc1ccc(O)cc1)NC(=O)[C@H](CO)NC(=O)[C@H](Cc1c[nH]c2ccccc12)NC(=O)[C@H](Cc1cnc[nH]1)NC(=O)[C@@H]1CCC(=O)N1)C(=O)N[C@@H](CCCN=C(N)N)C(=O)N1CCC[C@H]1C(=O)NNC(N)=O`: the Potency result was “inactive”.

Regarding `NC[C@H]1O[C@H](O[C@H]2[C@H](O)[C@@H](O[C@H]3O[C@H](CO)[C@@H](O)[C@H](N)[C@H]3O)[C@H](N)C[C@@H]2N)[C@H](N)C[C@@H]1O`, the “viability change, negative = cytotoxic” value is 12.7% [at 32.5 µM]. Same read-out and setting: the same measure for `FC(F)(F)COCC(F)(F)F`: -1.59%; for `NCC[C@H](O)C(=O)N[C@@H]1C[C@H](N)[C@@H](O[C@H]2O[C@H](CN)CC[C@H]2N)[C@H](O)[C@H]1O[C@H]1O[C@H](CO)[C@@H](O)[C@H](N)[C@H]1O`: 1.09%; for `CC(C)Cc1ccc([C@H](C)C(=O)O)cc1`: 6.44%. The same measure, in the same setting: the same measure for `O=P(O)(O)C(O)(Cn1ccnc1)P(=O)(O)O`: 7.33%. On the same count and under the same terms, the same measure for `NCC(O)CC(=O)O` (configuration not stated): 0.822%; for `CNCC(=O)N[C@@H](CCCN=C(N)N)C(=O)N[C@H](C(=O)N[C@@H](Cc1ccc(O)cc1)C(=O)N[C@H](C(=O)N[C@@H](Cc1cnc[nH]1)C(=O)N1CCC[C@H]1C(=O)N[C@@H](C)C(=O)O)C(C)C)C(C)C`: -15.4%; for `CCC(NC(C)C)C(O)c1ccc(O)c(O)c1` (configuration not stated): 25.6%. `CCCOC(=O)c1ccc(O)cc1`: the “viability change, negative = cytotoxic” value was -2.14%. In the case of `CC12CCC(C[N+](C)(CCC[N+](C)(C)C)C1)C2(C)C` (configuration not stated), the “viability change, negative = cytotoxic” value is 5.46%. The same measure, in the same setting: then `COc1ccc(/C=N/NC(=O)c2ccncc2)c(C(=O)O)c1OC`, with 2.95%.

On to `O=C1[O][Bi][O]c2ccccc21`, for which the “viability change, negative = cytotoxic” value was -2.06%. The same measure, in the same setting: the same measure for `CC(=NCc1ccccc1)c1ccccc1O`: 9.51%; for `C[C@H](NCCc1ccc(O)cc1)[C@H](O)c1ccc(O)cc1`: -3.6%.

`CCCC(CCC)C(=O)OC1C[C@H]2CC[C@@H](C1)[N+]2(C)C` (some centres not stated): the Potency result is “inactive”.

With `CC(C)(S)C(=O)N[C@@H](CS)C(=O)O`, the Potency entry is “inactive”. Turning to `NC(=O)[C@H]1O[C@@H](O)[C@H](O)[C@@H](O)[C@@H]1O`, the “viability change, negative = cytotoxic” value was -20.7%. Still for that read-out and setting: the same measure for `CCCCCCCCCCCCCC(=O)OCC(COP(=O)([O-])OCC[N+](C)(C)C)OC(=O)CCCCCCCCCCCCC` (configuration not stated): 2.48%; for `CCN(CC)C(=O)c1cccnc1`: 7.72%; for `CC(C)(COP(=O)(O)OP(=O)(O)OC[C@H]1O[C@@H](n2cnc3c(N)ncnc32)[C@H](O)[C@@H]1OP(=O)(O)O)C(O)C(=O)NCCC(=O)NCCS` (some centres not stated): 21.5%.

As to `NC(=S)NS(=O)(=O)c1ccc(N)cc1`, the “viability change, negative = cytotoxic” value is 2.03%.

For the compound `c1ccc2cc3c4ccccc4c4ccccc4c3cc2c1`, the “viability change, negative = cytotoxic” value was -0.801% [at 95 µM].

For the compound `C[S+](CC[C@H](N)C(=O)O)C[C@H]1O[C@@H](n2cnc3c(N)ncnc32)[C@H](O)[C@@H]1O` (some centres not stated), the Potency entry was “inactive”.

Take `CC(C)(C)C(=O)OCC(=O)[C@H]1CC[C@H]2[C@@H]3CCC4=CC(=O)CC[C@]4(C)[C@H]3CC[C@]12C`: the “viability change, negative = cytotoxic” value is -13.3%. The same measure, in the same setting: then `CC(=O)Nc1ccc(OC(C)=O)cc1`, with 3.6%; and `C=CC(N)CCC(=O)O` (configuration not stated), with 1.88%. For the compound `Cc1c(N)nc([C@H](CC(N)=O)NC[C@H](N)C(N)=O)nc1C(=O)N[C@H](C(=O)N[C@H](C)[C@@H](O)[C@H](C)C(=O)N[C@H](C(=O)NCCc1nc(-c2nc(C(=O)NCCCCN=C(N)N)cs2)cs1)[C@@H](C)O)[C@@H](O[C@@H]1O[C@@H](CO)[C@@H](O)[C@H](O)[C@@H]1O[C@H]1O[C@H](CO)[C@@H](O)[C@H](OC(N)=O)[C@@H]1O)c1cnc[nH]1`, the Potency entry was “inactive”. On the same count and under the same terms, the same measure for `CCOC(=O)COc1ccc2c(=O)cc(-c3ccccc3)oc2c1`: “inactive”. As for `CO/N=C(\C(=O)N[C@@H]1C(=O)N2C(C(=O)[O-])=C(C[n+]3ccc(N)n3CCO)CS[C@H]12)c1csc(N)n1`, the “viability change, negative = cytotoxic” value is 3.28%. For `NC(=O)CC[C@@H]1NC(=O)[C@H](Cc2ccccc2)NC(=O)[C@H](Cc2ccc(O)cc2)NC(=O)[C@@H](N)CSSC[C@@H](C(=O)N2CCC[C@H]2C(=O)N[C@@H](CCCN=C(N)N)C(=O)NCC(N)=O)NC(=O)[C@H](CC(N)=O)NC1=O`, the Potency entry was “inactive”.

On to `Cc1onc(-c2c(F)cccc2Cl)c1C(=O)N[C@@H]1C(=O)N2[C@@H]1SC(C)(C)[C@@H]2C(=O)O`, for which the Potency result was “inactive”.
